# Results reported in ChEMBL document CHEMBL3988442, “University of Dundee, Small-Polar-MMV Screening Library” (2021).
# About 13,000 (27%) of roughly 48,000 compounds showed an effect of 50% or more. The list shows a part of the results.
# System: Wolbachia pipientis
# Assay: Anti-Wolbachia Cell-Based Screen
# Assay type: functional
# Set-up: scale not given: in the data most compounds retested in dose-response had high values
# Details: 5 µM
row,SMILES,Percent Effect [%]
1,CN1CC2(CCCN(Cc3ccc(Oc4ccccc4)cc3)C2)OC1=O (stereo not given),64.08
2,O=C(CCC1CCN(C(=O)c2csnn2)CC1)NCc1cccc(Cl)c1,-4.206
3,CC(=O)N1CCCN(C(=O)c2ccn(-c3cccc(Cl)c3)n2)CC1,4.023
4,Cc1noc2nc(C3CCCN(Cc4cccnc4)C3)cc(C(F)F)c12 (stereo not given),110
5,Cc1cnn(CC2CN(Cc3ccc(C(N)=O)cc3)CCO2)c1 (stereo not given),85.4
6,Cc1ccc(-c2nn3c(nc2=O)-c2ccccc2NC3C(=O)O)cc1C (stereo not given),-8.788
7,O=C(O)Cn1nc(C2CC2)c2c(-c3ccc(F)cc3)ccnc21,106.5
8,CC(=O)c1cccc(OCC(=O)N(CC(C)C)C2CCN(C)CC2)c1,-3.463
9,CC1(C)[C@H](Cc2cc(CO)on2)C[C@@H]1N(CC1CC1)CC1CC1,3.295
10,NC(=O)COc1ccc(CNC(=O)CN2CCc3ccccc32)cc1,-10.38
11,CCc1ocnc1C(=O)N1CCOC(c2nc(C(C)C)n[nH]2)C1 (stereo not given),114.1
12,Cc1nc(CN2C(=O)CC3(CCN(C(N)=O)CC3)c3ccccc32)cs1.O=C(O)C(F)(F)F,-9.244
13,CCN(C)c1ncnc2c1CCN(C(=O)[C@H]1CCCO1)CC2,4.637
14,CCc1nc(C2CCCN2C(=O)CCc2cscn2)no1 (stereo not given),107.6
15,CCc1cccc(CC)c1NC(=O)c1ccccc1N(C)S(C)(=O)=O,109.8
16,O=S(=O)(Nc1cnn(C2CCOCC2)c1)c1c(F)cccc1F,-13.72
17,CCC1CN(C(=O)c2ccccc2C(C)=O)CCN1C(C)C (stereo not given),1.877
18,Cc1nnc2n1CCN(C(=O)c1cnc(C3CC3)s1)C2,2.098
19,O=C(CN1CCc2cncnc2C1)NC1CCCCNC1=O (stereo not given),-3.554
20,COCCN1C=NC2(CCC(C(=O)Nc3ccc(C)cc3)CC2)C1=O (stereo not given),-4.018
21,Cc1cc(C(=O)NC2(C#N)CCSCC2)n(C)n1,-9.689
22,O=C(c1cnn2c1OCCC2)N1CCN(C(=O)C2CCCO2)CC1 (stereo not given),101.5
23,CCC(CC)C(=O)NS(=O)(=O)c1ccc(C#N)cc1C(F)(F)F,103.7
24,Cc1cccc(NS(=O)(=O)c2ccc(C#N)nc2)c1C#N,-1.647

row,SMILES,Percent Effect [%]
1,CCCC1(CO)CCCN(C(=O)CNC(C)=O)C1 (stereo not given),72.22
2,N#Cc1ccc(NCCNc2ccc(C(F)(F)F)cn2)nc1,-10.16
3,O=C(c1cn(-c2ccccc2)nn1)N1CCCC(n2cccn2)C1 (stereo not given),123.4
4,CN(C(=O)c1ccc[nH]1)C1CC(=O)N(Cc2ccccc2)C1=O (stereo not given),-8.622
5,O=C1CCC(=O)N1c1nn(Cc2ccccc2)cc1Cl,98.19
6,O=C(O)C(F)(F)F.O=S(=O)(C1CC1)N1C[C@@H]2CN(Cc3cccs3)CCO[C@@H]2C1,9.308
7,Cc1cnn(C2CCCN(C(=O)c3cc(-c4ccccc4C)n[nH]3)C2)c1 (stereo not given),-3.414
8,NC(=O)C(NCc1ccc(Cl)s1)c1ccccc1 (stereo not given),-5.898
9,Cc1nc(CN2CCC3(CC2)CC(c2cccnc2)C(=O)N3C)cs1.O=C(O)C(F)(F)F.O=C(O)C(F)(F)F (stereo not given),114.5
10,CCOCCn1c(=O)[nH]c2cc(C(=O)N(C)Cc3ccno3)ccc21,10.95
11,COc1cc(-c2cccc3c2OC(CN)C3)cc(OC)c1OC (stereo not given),1.955
12,Cc1ccc(CNc2ccn(CCc3ccncc3)n2)s1,19.44
13,Cc1n[nH]c(C)c1CC(=O)N1CC[C@@](C)(O)[C@H](Oc2ccccc2)C1,132.6
14,Cc1nnc(CN2CCC3(CCC(=O)N([C@H]4CC[C@H](O)CC4)C3)CC2)o1,5.383
15,Cc1nc(CN2CCC3(CCN(Cc4cnn(C)c4)C3)C2=O)cs1 (stereo not given),104.5
16,COCCn1/c(=N\C(=O)CN(C)S(C)(=O)=O)sc2cc(OC)ccc21,-16.36
17,O=C1CC2(CCN(Cc3cccs3)C2)CN1c1cccc(F)c1 (stereo not given),17.5
18,COCc1nc2n(n1)CCCC2Nc1nc(C2CC2)ns1 (stereo not given),-6.792
19,CCN(CC(=O)Nc1c(C)nn(C)c1C)CC(O)c1ccc(C)cc1 (stereo not given),2.184
20,C/C=C(\C)CN1C[C@H](NC(=O)CN2CCCC2=O)[C@@H](c2ccc(C)o2)C1,97.75
21,CN1C[C@@H](n2cnc(-c3ccccc3)c2-c2ncc[nH]2)C[C@H]1C(=O)O,-3.61
22,NC(=O)c1ccc(-n2ccnc2-c2cccc(O)c2)cc1N1CCCC1,-15.85
23,Cc1nc(NC2(CN3CCCCC3)CCCCC2)c2cnn(C)c2n1,98.05
24,Cc1ccc2c(c1)C1(CCNCC1)CN2C(=O)C(C)C,-27.38

row,SMILES,Percent Effect [%]
1,CSC1(CNC(=O)N(C)Cc2sccc2C)CCOCC1,7.6
2,CCNc1c(C#N)c(=O)n(C)c(=O)n1C,7.391
3,COCC1CN(C(=O)C2=CCCC2)Cc2cnn(CC3CC3)c21 (stereo not given),-0.9151
4,CCC1CN(C(=O)COc2ccc(C(=O)NC3CC3)cc2)CCO1 (stereo not given),-23.61
5,CCC[C@H]1CN(C2CCOCC2)C[C@@H]1NC(=O)CCc1cnccn1,-6.675
6,CC(=O)N1CCC2(CC1)CNc1ccc(F)cc12,-3.15
7,Oc1nc(N2CCCC2)nc2c1CCN(Cc1cccnc1)CC2,121.5
8,Cc1ccc(CNC(=O)c2oc3ccccc3c2CN(C)C)n1C,-0.2654
9,Cc1cccc(CNc2cncc(-n3cccn3)n2)c1,4.61
10,CSc1nccc(N2C[C@@H](CN3CCCCC3)[C@@H](CO)C2)n1,104.9
11,CCn1cnnc1C1CCN(C(=O)c2ccc3c(c2)nnn3C)CC1,122.3
12,CC(C(=O)Nc1ccnn1C(C)C)N1CCN(Cc2ccon2)CC1 (stereo not given),9.174
13,CN(C)C(=O)COC1COC2(CCN(c3cccc(F)c3)CC2)C1.O=C(O)C(F)(F)F (stereo not given),-1.854
14,O=C(c1ccc(Cn2cc(Br)cn2)cc1)N1CCCC1,26.22
15,COCCCNC(=O)c1cc(-c2cnc(N(C)C)nc2)cn1CC1CC1.O=C(O)C(F)(F)F,117.6
16,O=C(N1CCCC(n2cncn2)C1)C1(c2cccc(F)c2)CCC1 (stereo not given),131.6
17,COc1ccc(NC(=O)CCC2CCCN(Cc3ncon3)C2)c(C)c1 (stereo not given),0.05921
18,CCc1ccc(CN2CCc3ncnc(N4CCOCC4)c3CC2)o1.O=C(O)C(F)(F)F,10.74
19,CCCc1ccc(C(=O)N2CCn3c(nnc3C(C)C)C2)cc1,1.679
20,Cn1ccc2c(C(=O)NCCCN3CCCC3)cccc21,7.133
21,CSCCC(C)NC(=O)c1cccc(-c2n[nH]c(C)n2)c1 (stereo not given),-6.222
22,CC(C)Oc1cccc(CN(C)C(=O)Nc2cccn(C)c2=O)c1,-28.92
